E coli Lon inh: inhibits E. coli Lon protease; P0A9M0; purified E. coli Lon protease, fluorescence polarization; inhibition, % at 7.94 µM; actives 0.42% (n = 360,000); AID 602123; in the data active = inhibition above about 13%, passing the limit was not always enough;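 note: 0% = enzyme with probe and DMSO and 100% = no enzyme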
MEX-5 binding: C. elegans MEX-5 TCR-2 RNA binding activity; activity score (negative = inhibition of binding), % at 10 µM; actives 0.38% (n = 300,000); MEX-5/FITC-TCR2 RNA binding, fluorescence polarization; stronger effect = lower value; Q9XUB2;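 active = inhibition past about -25% in most replicates, and total fluorescence under double the plate's negative control median, limit read from the data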;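 note: 0% = DMSO and -100% = 5 µM competing unlabeled TCR2 RNA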
Target sequence (Q9XUB2 whole entry, looked up): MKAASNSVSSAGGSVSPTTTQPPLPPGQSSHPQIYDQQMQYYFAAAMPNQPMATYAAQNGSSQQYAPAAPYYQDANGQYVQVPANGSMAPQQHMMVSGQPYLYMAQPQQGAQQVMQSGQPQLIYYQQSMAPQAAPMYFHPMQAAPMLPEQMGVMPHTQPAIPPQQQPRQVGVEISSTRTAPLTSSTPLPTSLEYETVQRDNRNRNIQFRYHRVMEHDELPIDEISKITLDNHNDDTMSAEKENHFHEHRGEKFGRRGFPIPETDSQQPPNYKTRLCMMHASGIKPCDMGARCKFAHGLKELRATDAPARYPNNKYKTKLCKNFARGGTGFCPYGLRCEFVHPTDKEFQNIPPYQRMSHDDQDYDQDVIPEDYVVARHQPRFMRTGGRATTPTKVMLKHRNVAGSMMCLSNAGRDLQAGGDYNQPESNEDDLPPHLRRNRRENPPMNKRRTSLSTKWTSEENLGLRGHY
BCLXL inh: Bcl-xL (human) inhibition | inhibition, % at 10.9 µM | GST-Bcl-xL / FITC-Bim BH3 peptide fluorescence polarization | Q07817 | actives 0.7% (n = 320,000) | AID 2129;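 active = inhibition above the mean of all tested compounds plus 3 SD, cutoff set per campaign, cut at about 30% in these data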;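 note: 0% = DMSO wells and 100% = unlabeled Bim-BH3 peptide competitor; inhibitors lower millipolarization by displacing the labeled peptide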
GLD-1 RNA inh: GLD-1-TGE RNA interaction inhibition (C. elegans); AID 2280; inhibition, % at 5.96 µM; actives 0.44% (n = 320,000); purified GLD-1 + fluorescein TGE RNA, fluorescence polarization; Q17339;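 active = percent inhibition above a per-plate cutoff, the plate mean of test compounds plus 3 SD, cut at about 30% in these data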;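 note: 0% = DMSO wells with GLD-1 and probe and 100% = wells lacking GLD-1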
MCL1-BIM inh: disrupts human MCL1 binding to BIM-BH3 peptide. Q07820. GST-MCL1 / FITC-Bim-BH3 fluorescence polarization. inhibition, % at 10.9 µM. actives 0.68% (n = 320,000). AID 2057;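 active = inhibition above the mean inhibition of all tested compounds plus 3 SD, set per campaign, cut at about 40% in these data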;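 note: 0% = DMSO wells and 100% = unlabeled Bim-BH3 peptide control; higher means more loss of mP so more displacement of Bim peptide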
* hit, by the source's call; u = inconclusive; x = not tested or not shown. A selection: hits, their analogues and other compounds. The true share with any hit is near 1.4%.

SMILES | E coli Lon inh | MEX-5 binding | BCLXL inh | GLD-1 RNA inh | MCL1-BIM inh
CSC[C@H]1CN(CCc2ccccc2)C(=O)[C@@H]1CC(=O)Nc1ccccc1 | -4 | x | x | x | x
O=C(NNc1ccccn1)C(=O)NNS(=O)(=O)c1ccc(Cl)cc1 | 2 | -10 | -5 | 0 | -9
Oc1c(Br)cc(/C=N/n2c(-c3ccccc3)n[nH]c2=S)c(Br)c1O | x | -52* | 60* | 8 | 108*
O=C(/C=C(\O)c1ccccc1)C(=O)NNC(=O)c1ccccc1[N+](=O)[O-] | -8 | -48* | 6 | 8 | 3
O=C(NCCCN1CCOCC1)c1c(-c2ccccc2)oc2c1C(OCCCCCO)CCC2 (stereo unspecified) | -8 | x | x | x | x
Oc1[nH]c2ccccc2c1N=NC(=S)N1CCOCC1 | -1 | -41* | 0 | -2 | 7
N=c1oc2c3c4c(cc2cc1C(=O)Nc1ccccc1)CCCN4CCC3 | 6 | u | 165* | 88* | 191*
O=C(CSc1nnc(-c2ccncc2)n1CC1CCCO1)Nc1nccs1 (stereo unspecified) | 2 | 1 | -2 | 47* | 2
Cc1ccc(-c2cc(C(=O)Nc3cc(C)on3)no2)cc1 | -2 | 0 | 37* | 47* | 28
CC(C)Cc1nnc(NC(=O)CCC(=O)N2CC(C)CC(C)C2)s1 (stereo unspecified) | 3 | -27* | 1 | 2 | 7
COC(=O)c1c(NC(=O)CC2Nc3ccccc3NC2=O)sc(C)c1C (stereo unspecified) | -21 | -32* | 0 | -17 | -4
CC(C)(O)C(=O)NNC(=S)NCc1ccco1 | 1 | -32* | 2 | -2 | 6
COC(=O)c1ccccc1NC1=C/C(=N\S(=O)(=O)c2ccc(C(=O)O)cc2)c2ccccc2C1=O | -7 | -4 | 40* | 15 | 45*
COc1ccc(Nc2ncnc3nc[nH]c23)cc1OC | -11 | -33* | -1 | 1 | -1
CC(=O)Oc1ccc(Cn2c(C)c(C(=O)NCc3cccc(C(F)(F)F)c3)sc2=O)cc1 | 9 | x | x | x | x
COc1cccc(NC(=S)NCc2ccc3c(c2)cc(C)n3C)c1 | 9 | -4 | x | x | x
CC12CCC(=O)C=C1CCC1C2C(O)CC2(C)C1CCC2(O)C(=O)COC(=O)CCC1CCCC1 (stereo unspecified) | 2 | x | x | x | x
COc1cc(CCNC2=CC(=O)c3ncccc3C2=O)ccc1O | 1 | x | x | x | x
Cc1ncccc1C(=O)N1CCCC(c2cc(C(=O)Nc3ccc(C(C)(C)C)cc3)no2)C1 (stereo unspecified) | -4 | x | x | x | x
O=C(Cc1ccc(Br)cc1)N1CCN(c2ccc(F)cc2)CC1 | -5 | -1 | 3 | -1 | 4
CN(C)/C=N/n1cnc2ccccc2c1=O | 1 | 1 | 34* | 0 | 1
OCCCNc1ncnc2sc3c(c12)CCN(Cc1ccccc1)C3 | -44 | -28* | 23 | -21 | 16
Cc1ccc2occ(CN3CCN(c4ccccc4)CC3)c(=O)c2c1 | -6 | -1 | 36* | 0 | 0
CC(N)c1csc(Nc2ccc(S(C)(=O)=O)cc2)n1 (stereo unspecified) | -8 | x | x | x | x
COCCCn1cc(CN2CC(N3CCN(C)CC3)CS2(=O)=O)nn1 (stereo unspecified) | 2 | x | x | x | x
SMILES | E coli Lon inh | MEX-5 binding | BCLXL inh | GLD-1 RNA inh | MCL1-BIM inh
CC1(C)CC(=O)C=C(NNC(=O)c2ccccc2O)C1 | -5 | -3 | 16 | 53* | 17
CCC1CC(C(=O)O)CC(=O)N1 (stereo unspecified) | 2 | x | x | x | x
CN(C)CCNC(=O)/C(=C/c1ccc(-c2cccc([N+](=O)[O-])c2)o1)NC(=O)c1ccccc1 | -1 | 1 | 0 | 2 | 7
C/C(=C\C(=O)c1ccccc1)Nc1ccc(O)cc1 | 12 | -2 | 16 | 20 | 18
Cc1ccc(/C=C2/Sc3ccc(C(=O)N4CCN(c5ccccn5)CC4)cc3NC2=O)cc1 | -37 | -61* | -6 | -5 | -12
COc1cccc(-c2cc(C(F)(F)F)c3c(N)c(C#N)sc3n2)c1 | x | -4 | 27 | -2 | 46*
COCCn1nnnc1CN(Cc1cc2cc(OC)c(OC)cc2[nH]c1=O)C1CCCC1 | -7 | -3 | 34* | 23 | 41*
COc1c(OC2OC(C(=O)O)C(O)C(O)C2O)cc(O)c2c(=O)cc(-c3ccccc3)oc12 (stereo unspecified) | -3 | -10 | 8 | -1 | 8
O=C1CCc2cc(S(=O)(=O)N3CCN(c4cccc(Cl)c4)CC3)ccc2N1 | -12 | 2 | 4 | 6 | -3
COc1ccc(NC(=O)c2cc(S(=O)(=O)N3CCCC3)ccc2C)cn1 | 9 | x | 35* | 29 | 42*
Cc1cccc(C(=O)OCC(=O)NC(=O)NC2CCCCC2)c1 | 6 | x | x | x | x
Cc1ncc(CO)c(/C=N/NC(=O)c2cc(O)c(O)c(O)c2)c1O | x | -39* | x | x | x
CCOC(=O)C1=CCN(S(=O)(=O)c2ccc(C)cc2)C1c1ccc(C(C)C)cc1 (stereo unspecified) | 10 | x | x | x | x
CCOC(=O)Cn1c(=O)oc2cc(S(=O)(=O)NCc3ccccn3)ccc21 | 26* | 3 | -1 | 2 | -2
CCOC(=O)c1c(NC(=O)CC2Nc3ccccc3NC2=O)sc(C)c1C (stereo unspecified) | -2 | -35* | 1 | -6 | -10
CCOc1ccc2nc(S(=O)(=O)NC(=O)C3(C)CCN3C(=O)c3cc(C)n(C)n3)sc2c1 (stereo unspecified) | -6 | x | x | x | x
CC(C)CCC(=O)N1CCC(N2CCC(C(=O)NCc3ccccn3)CC2)CC1 | -6 | -5 | 16 | 6 | 7
CCCCNC(=O)C1(C)CCN1C(=O)c1cc2ccccc2s1 (stereo unspecified) | 6 | x | x | x | x
COCCN(Cc1ccc(C)cc1)C(=O)[C@H]1O[C@@H](n2ccc(N)nc2=O)[C@H](O)[C@@H]1O | -2 | x | x | x | x
CC(=O)CSc1nc2ccccc2o1 | 0 | 2 | 1 | 8 | 5
COc1ccc(-c2nc(N)nc(C)c2Oc2ccccc2Br)c(O)c1 | 3 | x | 42* | 17 | 39
O=C1C(Cl)=C(Nc2ccc3cn[nH]c3c2)C(=O)c2ccccc21 | 11 | -5 | 33* | 1 | 33
CN(C)CCNc1oc(COc2ccc(Cl)cc2Cl)nc1C#N | 13 | -2 | 34* | 26 | 42*
CC(NNC(=S)N1CCCCCC1)c1ccc2ccccc2n1 (stereo unspecified) | -9 | x | x | x | x
O=C(c1cc(-c2ccc(Cl)c(Cl)c2)on1)N1CCCCCC1 | -4 | -2 | 3 | 2 | -2
C=CCN(CC=C)Cc1cc(=O)oc2cc(C)c(C)cc12 | -4 | x | x | x | x
O=C1C2C(C(=O)N1Cc1ccco1)C1C=CC2C12CC2 (stereo unspecified) | -2 | 1 | 1 | -3 | -6
CC(=O)[C@@H]1[C@@H]2C(=O)N(c3ccc(F)c(Cl)c3)C(=O)[C@@H]2C2c3ccccc3C=CN21 (stereo partly specified) | x | -5 | 36* | 26 | 32
CC1=C(C(=O)N(C)C)CC(CC(=O)NCCCN(C)C)C(=O)N1Cc1ccccc1 (stereo unspecified) | 0 | x | x | x | x
COC(=O)CNC(=O)C1Nc2ccc(OC(F)(F)F)cc2C2C=CCC12 (stereo unspecified) | -13 | -1 | -1 | -6 | 3

Compound activity: PubChem, several laboratories
